Screening results as filed in PubChem.
PfHsp90 set2: growth inhibition of PfHsp90-expressing yeast, primary screen, antimalarial PfHsp90 inhibitor project, S. cerevisiae, BacTiter-Glo luminescence, single point, set 2 | AID 504621, 2011 | inhibition, % at 9.4 µM | 310,000 tested, 0.32% active | BacTiter-Glo ATP, 48 h; yeast lacking PDR1 and PDR3 efflux regulators;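 active = every replicate shows inhibition above about 80%, whatever the replicate mean, limit read from the data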;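 also: 0% = DMSO neutral controls and 100% = 20 µM radicicol positive controls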
EBI2 block: EBI2 receptor antagonists, beta-arrestin recruitment, primary screen, cell-based, luminescence, 7a,25-OHC stimulation, uHTS; G-protein coupled receptor 183 (Homo sapiens), P32249; 7a,25-OHC stimulated; inhibition, % at 5 µM; 360,000 tested, 0.81% active; in the data active = inhibition above about 38%;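 also: enzyme fragment complementation signal reports receptor beta-arrestin coupling in cells; 0% = agonist plus DMSO wells and 100% = wells without agonist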
Target sequence (P32249 whole entry, looked up, the tested form may be a part): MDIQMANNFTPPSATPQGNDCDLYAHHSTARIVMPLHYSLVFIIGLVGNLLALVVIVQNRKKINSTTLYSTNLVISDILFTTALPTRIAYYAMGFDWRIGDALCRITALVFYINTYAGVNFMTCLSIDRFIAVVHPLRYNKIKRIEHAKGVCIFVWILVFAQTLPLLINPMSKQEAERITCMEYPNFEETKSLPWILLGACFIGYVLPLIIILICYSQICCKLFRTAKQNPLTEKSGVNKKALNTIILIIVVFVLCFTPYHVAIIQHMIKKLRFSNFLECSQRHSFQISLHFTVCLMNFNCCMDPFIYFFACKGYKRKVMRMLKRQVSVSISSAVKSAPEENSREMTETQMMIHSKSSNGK
SKKanGAS inh: S. pyogenes SKKanGAS growth inhibitors in kanamycin, primary screen, streptokinase expression inhibitor project, SKKanGAS strain, BacTiter-Glo luminescence | inhibition, % at 7.5 µM | 300,000 tested, 1.3% active | AID 1662, 2009 | 6 h;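 active = mean replicate score, as percent of positive control median, at least 50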;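 also: strain carries kanamycin resistance gene driven by streptokinase promoter and grows in 40 µg/ml kanamycin; loss of luminescence reflects streptokinase promoter inhibition or plain growth inhibition; 0% = median of DMSO wells and 100% = positive control at its reference dose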
TIM10 inh: growth inhibitors of isogenic TIM10 control yeast, primary screen, counter-screen for tim10-1 yeast inhibitor project, luminescence, uHTS; AID 463195, 2010; S. cerevisiae TIM10 strain growth, BacTiter-Glo luminescence, 24 h; 330,000 tested, 1.4% active; inhibition, % at 10 µM;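 active = inhibition of 40% or more at the single tested concentration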;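 also: wild-type TIM10 isogenic control strain grown at permissive 25 °C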
tim23-1 inh: growth inhibitors of tim23-1 mutant yeast, primary screen, luminescence, uHTS | AID 463212, 2010 | S. cerevisiae tim23-1 growth, BacTiter-Glo luminescence, 24 h | inhibition, % at 20 µM | 330,000 tested, 1.3% active;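 active = growth inhibition of the mutant yeast at or above 50%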;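 also: temperature-sensitive mutant grown at 25 °C; plate controls were DMSO-treated mutant yeast for no effect and medium wells lacking yeast for full effect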
tim10-1 inh: growth inhibitors of tim10-1 mutant yeast, primary screen, luminescence, uHTS. 330,000 tested, 2.2% active. AID 463190, 2010. S. cerevisiae tim10-1 ts strain growth, BacTiter-Glo, 24 h. inhibition, % at 20 µM;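 active = inhibition of at least 40%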;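 also: mutant grown at 25 °C; 0% = DMSO wells with yeast and 100% = wells holding no yeast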
tim10-1 conf: growth inhibitors of tim10-1 mutant yeast, confirmation, single concentration, luminescence, S. cerevisiae. shares compounds with tim10-1 inh. S. cerevisiae tim10-1 ts strain growth, BacTiter-Glo, 24 h. inhibition, % at 20 µM. 7,400 tested, 56% active. AID 463213, 2010;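 active = inhibition of yeast growth at or above a set limit in either of two repeat tests at 20 µM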;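 also: tim10-1 mutant grown at permissive 25 °C to find synthetic lethal compounds; 0% = DMSO yeast wells and 100% = medium wells without yeast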
An asterisk follows results filed as active. Only some compounds are listed: those with a hit (about 4.7% of all), similar ones and a draw of the others.

CC(C)CCn1c(COc2ccccc2)nn(CCC#N)c1=S was read as PfHsp90 set2 -7, EBI2 block 4, SKKanGAS inh 4, TIM10 inh -17, tim23-1 inh 10 and tim10-1 inh 9.
Screening Cc1cccn2c(=O)c(C=O)c(N3CCN(c4ccc(F)cc4)CC3)nc12 returned PfHsp90 set2 12, EBI2 block -3, SKKanGAS inh -8, TIM10 inh 33, tim23-1 inh 28, tim10-1 inh 49* and tim10-1 conf 36*.
For CCOc1cc(S(=O)(=O)NCc2ccncc2)ccc1Cl the results were PfHsp90 set2 -4, EBI2 block -8, SKKanGAS inh 3, TIM10 inh 16, tim23-1 inh -6 and tim10-1 inh 10.
Screening O=C(Nc1ccccc1Cl)C(Cl)C(=O)c1ccccc1 (centres undefined) returned PfHsp90 set2 0, EBI2 block -3, TIM10 inh 25, tim23-1 inh 39, tim10-1 inh 42* and tim10-1 conf 31*.
For CC(=O)N1N=C(c2cccc([N+](=O)[O-])c2)OC1c1cccc(Br)c1 (centres undefined) the results were PfHsp90 set2 4, EBI2 block 3, SKKanGAS inh 8, TIM10 inh 22, tim23-1 inh 47, tim10-1 inh 45* and tim10-1 conf 29.
CCc1ccc(NC2=NCC(=O)N2c2ccc3c(c2)OCCO3)cc1 was read as PfHsp90 set2 15, EBI2 block 2, SKKanGAS inh -1, TIM10 inh -7, tim23-1 inh 19, tim10-1 inh 42* and tim10-1 conf 16.
Cc1cnn(-c2cc(Oc3ccccc3)ncn2)c1 was read as PfHsp90 set2 -32, EBI2 block -2, SKKanGAS inh 2, TIM10 inh 14, tim23-1 inh -9, tim10-1 inh 49* and tim10-1 conf 26.
O=C(NC1CCCC1)C(c1ccc(F)cc1)N(Cc1ccc(F)cc1)C(=O)CCl (centres undefined) was read as PfHsp90 set2 9, EBI2 block 2, SKKanGAS inh -7, TIM10 inh 36, tim23-1 inh 41, tim10-1 inh 57* and tim10-1 conf 33*.
For O=C(c1ccc(S(=O)(=O)Cc2ccccc2Cl)c([N+](=O)[O-])c1)N1CCN(c2ccccn2)CC1 the results were PfHsp90 set2 6, EBI2 block -13, SKKanGAS inh -3, TIM10 inh 39, tim23-1 inh 44, tim10-1 inh 52* and tim10-1 conf 39*.
Screening O=C(c1ccco1)N1CCN(c2ncnc3scc(-c4cccs4)c23)CC1 returned PfHsp90 set2 31, EBI2 block 8, SKKanGAS inh 2, TIM10 inh 10, tim23-1 inh 38, tim10-1 inh 46* and tim10-1 conf 30.
COCCn1c(=S)[nH]c2sc3c(c2c1=O)CCC(C)C3 (centres undefined) was read as PfHsp90 set2 -79, EBI2 block 5, SKKanGAS inh 3, TIM10 inh 5, tim23-1 inh 28 and tim10-1 inh 12.
For O=C1NN=C(c2ccc(Cl)cc2)CC1c1c[nH]c2ccccc12 (centres undefined) the results were PfHsp90 set2 -89, EBI2 block 11, SKKanGAS inh 5, TIM10 inh -6, tim23-1 inh -39 and tim10-1 inh -1.
For C/C(=C\c1ccco1)CN1CCN(Cc2ccc(C)o2)C(CCO)C1 (centres undefined) the results were PfHsp90 set2 -8, EBI2 block 2, SKKanGAS inh -6, TIM10 inh -18, tim23-1 inh -1 and tim10-1 inh 13.
For COC(=O)c1c(NC(=O)CSc2ccccc2N)sc(C)c1C the results were PfHsp90 set2 3, EBI2 block 5, SKKanGAS inh 14, TIM10 inh 21, tim23-1 inh 37, tim10-1 inh 46* and tim10-1 conf 36*.
CC[C@]12C(=O)N(C)C[C@H]([C@@H]3C(=O)N(Cc4ccccc4)C(=O)[C@@H]31)N2C(=O)c1ccc(F)cc1 was read as PfHsp90 set2 -27 and EBI2 block -16.
Screening COc1ccc(CCC(=O)N2c3ccccc3N=C(c3ccc(C(F)(F)F)cc3)C2C(=O)NC2CCCC2)cc1 (centres undefined) returned EBI2 block 22.
Screening OC1(c2ccc(OC(F)F)cc2)CSC(=Nc2cccnc2)N1C1CC1 (centres undefined) returned PfHsp90 set2 19, EBI2 block 8, SKKanGAS inh 0, TIM10 inh -10, tim23-1 inh -1, tim10-1 inh 41* and tim10-1 conf 24.
O=C(NCc1ccccc1)C(Cc1ccccc1)N1C(=O)C2C3CCC(C3)C2C1=O (centres undefined) was read as EBI2 block 2, SKKanGAS inh 8, TIM10 inh 2, tim23-1 inh 14, tim10-1 inh 40* and tim10-1 conf 16.
`CCc1ccc(NC(=O)N(Cc2ccco2)C(C)c2cccs2)cc1` (centres undefined) gave PfHsp90 set2 6, EBI2 block 6, SKKanGAS inh 0, TIM10 inh 21, tim23-1 inh 30, tim10-1 inh 42* and tim10-1 conf 33*.
COc1ccc(NC(=O)Cc2ccccc2F)cn1 was read as PfHsp90 set2 10, EBI2 block -8, SKKanGAS inh -7, TIM10 inh 2, tim23-1 inh 19 and tim10-1 inh -8.
For CCCCN(CC)c1nc(-c2ccncc2)nc2ccccc12 the results were PfHsp90 set2 -65, EBI2 block -6, SKKanGAS inh 9, TIM10 inh 25, tim23-1 inh 39, tim10-1 inh 43* and tim10-1 conf 15.
O=C(N/N=C/C=C/c1ccc([N+](=O)[O-])cc1)C1COc2ccccc2O1 (centres undefined) was read as PfHsp90 set2 -8, EBI2 block -1, SKKanGAS inh -1, TIM10 inh 19, tim23-1 inh 35, tim10-1 inh 51* and tim10-1 conf 37*.
For CC(Oc1ccc2cc(-c3ccccc3)c(=O)oc2c1)C(=O)NCC1CCC(C(=O)O)CC1 (centres undefined) the results were PfHsp90 set2 -5, EBI2 block 0, SKKanGAS inh 15, TIM10 inh 0, tim23-1 inh -6 and tim10-1 inh -1.
For CCC(=NCCc1c(C)[nH]c2ccccc12)C1=C(O)CC(c2ccccc2)CC1=O (centres undefined) the results were PfHsp90 set2 11, EBI2 block 39, SKKanGAS inh 8, TIM10 inh -3, tim23-1 inh 10 and tim10-1 inh -11.
